# The list is not random: actives were taken first. Their share in the collection is about 0.51%.
# FMDV FLuc – FMDV antiviral activity by firefly signal; 120,000 tested, 0.23% active; Potency, µM (highest dose often 57.5 µM), most hits filed as inhibitors; FMDV antiviral cell assay, firefly luciferase signal; further: nearly all actives have a fitted effect of over 60% in size
# FMDV Renilla – shows antiviral activity in FMDV Renilla assay; Potency, µM (series often up to 57.5 µM), most hits filed as inhibitors; FMDV replicon cells, Renilla luciferase signal; 120,000 tested, 0.32% active; further: nearly all actives have a fitted effect of over 55% in size
# Hits are given with their value; – = inactive; ? = inconclusive; [ ] = remark or other dose. The call rests on the fitted dose curve.
SMILES,FMDV FLuc,FMDV Renilla
Cc1nc2cc(-c3cccc(F)c3)nn2c(C)c1CCC(=O)N1CCN(c2ccc(F)cc2)CC1,?,–
Cc1nsc(N)c1C(=O)OCc1csc(-c2ccccc2)n1,–,1.8µM
Cc1ccc(CCNc2ncnc3onc(C)c23)cc1,1.8µM,1.6µM
Cc1nc(N2CCCC2)ncc1C(=O)NCc1ccc(F)cc1,–,–
COc1ccc(NC(=O)CCCS(=O)(=O)c2nc(-c3ccc(OC)c(OC)c3)cc(C(F)(F)F)n2)cc1OC,28µM,–
CCCCCCCCCCCCCCCC[N+](C)(C)Cc1ccccc1,–,–
CCOc1ccc(NC(=O)C(C)Oc2cc(C)cc(C)c2)c2cccnc12 (stereo unspecified),–,–
Brc1ccc(CN2CCc3nc(N4CCN(c5ncccn5)CC4)ncc3C2)cc1,–,?
O=Cc1ccc(OCC2CC2)c2ccccc12,?,5.62µM
CC1=C(C(=O)Nc2ccccc2)C(c2cccc(Cl)c2Cl)NC(=S)N1 (stereo unspecified),–,–
COc1ccccc1NC(=O)Cc1nn(C)c(=O)c2ccccc12,10µM,10µM
COc1ccc(Nc2cc(C)nc(Nc3ccc(NC(=O)CC(C)C)cc3)n2)cc1,?,28.2µM
COc1cccc(NC(=O)CN(C)S(=O)(=O)c2ccc3nc(C)sc3c2)c1,–,–
CCN1/C(=C/C=C/c2sc3ccccc3[n+]2CC)Sc2ccccc21,3.16µM,?
COc1ccc(-c2nc(CS(=O)(=O)CC(=O)NCc3cccnc3)c(C)o2)cc1,–,–
CC(=O)Nc1c(C)nn(-c2ccccc2)c1N1CCC(C(=O)Nc2ccc(C)cc2Cl)CC1,–,–
CCCOc1ccc(C(=O)Nc2ccc(-c3cc4ccccc4oc3=O)c(C)c2)cc1,7.94µM,4.47µM
Cc1ccc(F)cc1S(=O)(=O)N(Cc1cc(CN2CCOCC2)cs1)c1ccc(F)cc1,–,–
CCC(Oc1ccc(F)cc1)C(=O)Nc1cc(-c2ccc(C)cc2)no1 (stereo unspecified),–,–
COc1ccc(N2CCN(c3ncnc4c3nnn4C)CC2)cc1,–,–
Cc1ccc2[nH]c(C)c(/C=C/c3cc[n+](C)cc3)c2c1,12.6µM,11.2µM
CCCn1cc(S(=O)(=O)c2cc(C)ccc2C)c(=O)c2cc(F)c(N3CCN(CC)CC3)cc21,–,–
COc1ccc(CNC(=O)c2nc(-c3ccccc3)oc2C)cc1OC,?,18µM
N#CCCN(C(=O)CSc1nnnn1-c1ccc(Cl)cc1)c1ccccc1,–,–
O=C(NC1CCCCC1C(F)(F)F)c1ccc2ncsc2c1 (stereo unspecified),8.91µM,–
SMILES,FMDV FLuc,FMDV Renilla
CC(C)=CC(=O)Nc1ccc(OC2CCCC2)cc1,–,–
COc1ccc(CNCCc2ccc(F)cc2)cc1,–,–[1.06 µM]
N#Cc1ccc(NCCNC(=O)C2CCCCC2)nc1,?,32µM
CCOc1ccccc1NC(=O)CN(C)S(=O)(=O)c1ccc2nc(C)sc2c1,?,31.6µM
COc1cc(NC(=O)Cn2cnc3sc(C)c(S(=O)(=O)N4CCN(C)CC4)c3c2=O)cc(OC)c1OC,–,–
COc1ccc(CC(=O)Nc2ccc3nc(Nc4ccc(OC)cc4)cc(C)c3c2)cc1,?,–
Cc1nc2cc(-c3ccccc3)nn2c(C)c1CCC(=O)Nc1ccc(F)cc1F,?,–
CCOc1ccc(-c2cc(C(=O)O)c3ccccc3n2)cc1,–,?
Cc1ccc2c(c1)c(/C=C/c1cc[n+](C)cc1)c(C)n2C,?,8.91µM
O=C(C1CCC(CNS(=O)(=O)c2ccc(Br)s2)CC1)N1CCN(c2ccc(F)cc2)CC1 (stereo unspecified),?,6.3µM
Nc1nccnc1C(=O)NCc1ccccc1,–,–
Cc1ccc(/C=C/C(=O)Nc2nc(-c3cccs3)ns2)cc1,–,–
COc1ccc(F)cc1C(=O)/C=C/c1ccc(C#N)cc1,–,–
CCOc1ccc(C(=O)Nc2ccc(-n3nncc3-c3ccc(OC)cc3)cc2)cc1,–,–
Nc1nccnc1C(=O)NCc1ccc(O)cc1,–,–
CC(NC(=O)c1nn(C)c(=O)c2ccccc12)c1ccccc1 (stereo unspecified),–,–
COc1cccc2c1cc1c(=O)n(CC(=O)N3CCN(c4cccc(C(F)(F)F)c4)CC3)nc(C)n12,–,–
N#CCOc1ccc2ccccc2c1,12.6µM,–
Cc1ccc(C(=O)NCc2ccc(N3CCCC3)nc2)cc1F,–,–
Cn1nc(CC(=O)Nc2ccc(Cl)cc2)c2ccccc2c1=O,?,2.8µM
CCn1c(NCc2ccccc2)nc2c1c(=O)n(C)c(=O)n2C,–,–
COc1ccc(NC(=O)c2ccccc2Cl)c2cccnc12,–,–
Cc1ccc2oc(=O)c(S(=O)(=O)N3CCN(C)CC3)cc2c1,–,–
Cc1cccc(COc2ccc(CNC(=O)c3nccnc3N)cc2)c1,?,14.1µM
COc1ccc(NC(=O)COc2ccccc2Cl)c2cccnc12,11µM,10µM
SMILES,FMDV FLuc,FMDV Renilla
COc1ccc(NC(=O)CSc2ccc3nc(-c4ccccc4)cn3n2)cc1OC,–,–
Cn1nc(CC(=O)NCc2ccc(F)cc2)c2ccccc2c1=O,–,?
CCC(Oc1ccc(F)cc1)C(=O)Nc1nc(-c2ccc(F)cc2)ns1 (stereo unspecified),25.1µM,?
COc1ccc(NC(=O)COc2c(C)cccc2C)c2cccnc12,–,–
COc1ccc(OCC(=O)N2CCC(c3nc4ccccc4s3)CC2)cc1,28.2µM,25.1µM
O=C(COC(=O)c1cc(=O)c2ccccc2o1)Nc1ccc(Cl)cc1F,–,–
CC(NC(=O)c1ccccc1NC(=O)c1nn(C)c(=O)c2ccccc12)c1ccccc1 (stereo unspecified),3.55µM,4.47µM
Clc1cc(Cl)cc(-c2ccc(CNC3CN4CCC3CC4)o2)c1 (stereo unspecified),–,–
CCOc1ccc(-c2cc(C(=O)O)c3ccccc3n2)cc1OCC,–,20µM
COc1ccc(S(=O)(=O)N(C)C)cc1NC(=O)Cc1nn(C)c(=O)c2ccccc12,–,–
CC1(C)CC(=O)C2=C(C1)N(c1ccccc1C(F)(F)F)C(N)=C(C#N)C21C(=O)Nc2ccc(F)cc21 (stereo unspecified),–,–
N#Cc1ccc(CN2CCN(C(=O)C3CC=CCC3)CC2)cc1 (stereo unspecified),–,–
COc1ccc(C(=O)Nc2ccc3nc(SCC(=O)N(C)c4ccccc4)sc3c2)cc1,?,28µM
CCCOc1cccc(C(=O)Nc2ccc(-c3cc4ccccc4oc3=O)c(C)c2)c1,–,–
Cc1cc(=O)n(Cc2c(F)cccc2Cl)c2c1c(C)nn2-c1cccc(F)c1,–,–
Cn1c(=O)c2c(nc(NCc3ccco3)n2Cc2ccccc2)n(C)c1=O,16µM,?
Cn1nc(CC(=O)Nc2ccc(F)cc2Cl)c2ccccc2c1=O,?,7.1µM
Cc1cc(C)n(-c2nc3c(c(=O)n(CCc4ccccc4)c(=O)n3C)n2CCC(C)C)n1,?,5.01µM
COc1ccc(NC(=O)C(C)Oc2cc(C)cc(C)c2)c2cccnc12 (stereo unspecified),?,28µM
COC(=O)C(C)Oc1ccc2c(=O)c(-c3ccccc3)c(C)oc2c1 (stereo unspecified),–,–
COc1ccc(N(C)C(=O)Cn2cnc3sc(C)c(S(=O)(=O)N4CCN(c5ncccn5)CC4)c3c2=O)cc1,–,–
CCc1ccccc1Nc1nn2c(=O)c3ccc(C(=O)NCCc4ccccc4)cc3nc2s1,–,–
Cc1cccc(NC(=O)c2sc3nc4c(cc3c2N)CN(Cc2ccccc2)CC4)c1,–,–
COCc1cccc(C(=O)Nc2cccc(Oc3ccccc3)c2)c1,–,–
COc1ccc2c(c1)c1c(c(=O)n(-c3cccc(C)c3)c(=O)n1CC(=O)Nc1c(C)cc(C)cc1C)n2C,–,–

# Screening data from PubChem.
